# Assay outcomes as filed in PubChem.
# KCNH2 WT inh = qHTS for Inhibitors of KCHN2 3.1: Wildtype qHTS | U2OS, BacMam KCNH2, thallium flux FluxOr; stronger effect = lower value | AID 720551, 2013 | activity change, % at 1.84 µM | 340,000 compounds, 0.37% hits | Voltage-gated inwardly rectifying potassium channel KCNH2 (Homo sapiens), Q12809;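 active = maximum activity change below -70%; inconclusive = maximum activity change between -70% and -50%; inactive = maximum activity change above -50%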
#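 U2OS cells were transduced with wild-type KCNH2 virus (2.03 x 10^8 / mL) for 4 h at room temperature, then cultured overnight at 37 C. Thallium flux was read with FluxOr dye. Rate constants were normalized to DMSO controls.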
# KCNH2 3.1 inh = qHTS for Inhibitors of KCHN2 3.1: Mutant qHTS. AID 720553, 2013. activity change, % (tested at about 1.8 µM). U2OS KCNH2 3.1, thallium flux FluxOr; stronger effect = lower value. 340,000 compounds, 0.95% hits. Potassium voltage-gated channel subfamily H member 2, brain isoform KCNH2 3.1 (human);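 active = maximum activity change below -70%; inconclusive = maximum activity change from -70% to -50%; inactive = maximum activity change above -50%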;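 note: thallium influx rate constant from kinetic fluorescence after stimulation buffer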
#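 Steps: virus added to U2OS suspension (4 h, RT, dark); medium with 10% FBS added, cells plated, 37 C overnight; FluxOr/Red40 loading buffer 45 min RT; stimulation buffer, 2 min kinetic read; rate constant normalized.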
# MBNL1-CUG inh = qHTS Assay for Inhibitors of MBNL1-poly(CUG) RNA binding; Muscleblind-like protein 1 (Homo sapiens), Q9NR56; TR-FRET MBNL1-His/biotin-(CUG)12 binding, 665/545 ratio; Potency, µM (series often up to 57.5 µM), actives largely listed as inhibitors; 280,000 compounds, 0.036% hits; AID 2675, 2010; active = well fitted inhibition curve with a large enough effect in the signal ratio, with a control signal flat, not every such curve was filed as active; inconclusive = small, poorly fitted or top-dose-only effect, or effect the other way, or a change in a side signal; inactive = no such curve, though single readings can be large or run the other way; the % refers to the signal ratio
#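 TR-FRET between His-tagged MBNL1 and biotin-(CUG)12 RNA, detected with Tb anti-His antibody (0.055 ng/ul) and streptavidin-XL665 (5 nM), 60 min at room temperature. Compounds titrated 92 nM to 58 uM; 665/545 nm ratio normalized to buffer and complex controls.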
# VDR inh = Inhibitors of the vitamin D receptor (VDR): qHTS. Vitamin D3 receptor (Homo sapiens), P11473. VDR-SRC2-3 peptide fluorescence polarization, 2 h. Potency, µM, usual class: inhibitors. 400,000 compounds, 0.93% hits
# Target sequence (P11473 whole entry, looked up): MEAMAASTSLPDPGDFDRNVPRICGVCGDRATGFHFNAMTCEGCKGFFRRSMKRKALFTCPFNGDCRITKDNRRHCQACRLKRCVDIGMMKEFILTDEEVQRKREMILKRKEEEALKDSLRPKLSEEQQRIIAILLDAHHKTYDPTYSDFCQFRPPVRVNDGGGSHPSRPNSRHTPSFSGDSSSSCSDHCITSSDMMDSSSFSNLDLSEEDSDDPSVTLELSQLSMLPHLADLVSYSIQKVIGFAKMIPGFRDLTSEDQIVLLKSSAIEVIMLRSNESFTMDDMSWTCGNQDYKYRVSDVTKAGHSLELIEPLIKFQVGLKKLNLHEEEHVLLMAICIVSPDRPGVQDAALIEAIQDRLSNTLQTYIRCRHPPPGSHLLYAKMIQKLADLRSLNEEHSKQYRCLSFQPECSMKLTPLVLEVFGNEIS
#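 Fluorescence polarization assay measuring small-molecule disruption of VDR binding to the coregulator peptide SRC2-3. Compounds were pin-transferred (23 nl) into the reagent mix and incubated 2 h at room temperature before reading.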
# PLK1 PBD block = qHTS for Inhibitors of PLK1-PDB (polo-like kinase 1 - polo-box domain): Primary Screen; Serine/threonine-protein kinase PLK1 (Homo sapiens), P53350; Plk1 PBD binding of FITC phosphopeptide, fluorescence polarization; Potency, µM, usual class: inhibitors; 360,000 compounds, 2.8% hits; note: series mostly up to about 57 µM; nearly all actives have a fitted effect of over 65% in size
# CBFb RUNX1 block = qHTS Assay for Compounds Blocking the Interaction Between CBF-beta and RUNX1 for the Treatment of Acute Myeloid Leukemia; Runt-related transcription factor 1 (Homo sapiens) + Core-binding factor subunit beta …; AlphaScreen CBFb-His/RUNX1-biotin binding, biochemical; Potency, µM (series often up to 59.8 µM), most hits filed as inhibitors; 230,000 tested, under 10 active
#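 Read-out: AlphaScreen. Format: His-CBF-beta with biotinylated RUNX1 (30 nM each) preincubated 20 min, compound 15 min, Ni-chelate plus streptavidin beads 90 min; room temperature throughout.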
# A number is an active result; n = inactive; u = inconclusive; x = not tested or not shown; [ ] = remark or other dose. Most compounds without a hit are left out; they make up all but 3.8% or so of the library. Unless noted, calls come from the whole dose curve; as a rule, active = well fitted curve in the direction sought with a large enough effect; inconclusive = small, poorly fitted or top-dose-only effect, or another doubt; inactive = no such curve, though single readings can be large; an effect the other way counts as inactive or inconclusive.
SMILES,KCNH2 WT inh,KCNH2 3.1 inh,MBNL1-CUG inh,VDR inh,PLK1 PBD block,CBFb RUNX1 block
C=CCn1c(SCC(=O)Nc2cc(Cl)ccc2C(=O)O)nc2sc(C)c(C)c2c1=O,n,n,x,n,24µM,x
O=C(Cn1nnc(-c2ccc(F)cc2)n1)N1CCCCC1,n,n,n,n,n,n
COc1ccc(N(CC(O)Cn2c(C)nc3ccccc32)S(=O)(=O)c2ccc(C)cc2)cc1 (stereo unspecified),u,-102,n,n,n,n
COC(=O)c1ccc(CN(c2ccc(C)cc2)S(=O)(=O)c2ccc3c(c2)OCCO3)o1,n,n,n,n,3µM,n
CCOC(=O)N1CCC(NC(=O)c2ccc3c(c2)N(Cc2ccc(F)cc2)C(=O)c2ccccc2S3=O)CC1 (stereo unspecified),x,x,x,n,x,x
CC(C)(C)c1ccc(OCCCN2CCCC2)cc1,n,-86,n,n,n,x
Nc1ccc2nc3c(=O)n(CCc4ccccc4)c(=O)[nH]c3nc2c1,n,n,u,n,4.2µM,n
CCCn1c(NC(=O)c2ccc(C)cc2)nc2ccccc21,n,n,n,n,26.7µM,n
O=C(Oc1ccc(=O)n(-c2ccccc2)n1)c1cccc(Cl)c1,n,n,n,n,6.7µM,n
COc1ccc2c(c1)c1c(c(=O)n(CCc3ccccc3)c(=O)n1Cc1ccc(Cl)cc1)n2C,x,x,x,n,x,x
O=C(CN(Cc1ccccc1)C(=O)CSc1nnc(COc2ccccc2)o1)NC1CCCC1,n,n,n,n,u,n
COc1ccc(N=C2C(=O)N3c4c(cccc42)C(C)=CC3(C)C)cc1,n,n,n,50µM,n,u
O=C(CCl)NC1CCCc2ccccc21 (stereo unspecified),n,n,n,n,27µM,n
Cc1cc(C)c(NC(=O)COCc2cc(-c3cccs3)on2)c(C)c1,x,x,x,n,x,x
CCc1ccc(NC(=O)CC2C(=O)N(c3cccc(C)c3)C(=O)N2CCC(C)C)cc1 (stereo unspecified),x,x,x,n,x,x
CNC(=O)C1CCC(Cn2c(=O)c3sccc3n(CC(=O)NCc3ccccc3)c2=O)CC1 (stereo unspecified),x,x,x,n,x,x
O=C(CN1CCCC1)OCCCC1CCCCC1,n,n,n,n,n,n
Nc1cc(S(=O)(=O)c2ccc(N3CCCCC3)c(N)c2)ccc1N1CCCCC1,n,n,x,x,n,x
CC1CCN(C(=O)Cn2cc(SCC(=O)NCc3ccccc3Cl)c3ccccc32)CC1,x,x,x,n,x,x
COc1ccc(Cn2c(CO)cnc2SCc2cccc(C)c2)cc1,x,x,x,n,x,x
O=C(CCCN1C(=O)/C(=C/c2cccs2)SC1=S)NNC(=O)c1ccccc1O,n,n,x,n,n,n
COc1cccc(C(=O)N2c3ccc(C)cc3C(C)(c3ccccc3)CC2(C)C)c1 (stereo unspecified),x,x,x,n,x,x
Nc1nc(N)c2ncc(C(=O)CCc3ccccc3)nc2n1,n,n,u,u,4.74µM,n
CCC(C)NC(=O)c1cc(C)no1 (stereo unspecified),n,n,n,n,30µM,n
CCOc1ccc(-c2nn(-c3ccccc3)cc2C2NC(=O)NC(C)=C2C(=O)OC(C)C)cc1 (stereo unspecified),x,x,x,n,x,x
SMILES,KCNH2 WT inh,KCNH2 3.1 inh,MBNL1-CUG inh,VDR inh,PLK1 PBD block,CBFb RUNX1 block
CCCCn1nnnc1NCc1ccc(N2CCCC2)cc1,n,n,n,n,n,n
O=C(NCCN1CCOCC1)c1ccc(Cl)c(Cl)c1,n,n,n,n,n,x
CC(=O)c1ccc(N2CCN(c3nc4ccccc4c4nc(-c5cccc(C)c5)nn34)CC2)cc1,x,x,x,n,x,x
CCc1cccc(OCCCCNCCO)c1,n,n,n,n,27µM,n
CN1C2CCC1/C(=C\c1ccc(F)cc1)C(=O)/C2=C/c1ccc(F)cc1,n,n,n,u,n,n
Cc1ccccc1N1CCN(C(=O)c2ccccc2NC(=O)c2ccccc2C(=O)O)CC1,n,n,n,n,29.9µM,n
Cc1c(-c2ccccc2)[nH]n2c(=O)c3c(nc12)CCCC3,n,-92,n,n,n,n
